Experimental data: PubChem BioAssay AID602438 (Sanford-Burnham Center for Chemical Genomics, 2012)
The whole screen tested about 360,000 compounds, of which about 3,100 (0.86%) were called active. This is one part of a sample in which actives are shown more often than they occur. A number with no mark means an inactive call.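 Rule for the calls: active = inhibition or corrected inhibition above about 18%, plus a signal ratio from 0.5 to 1.5 (limit read from the data, passing the limit was not always enough); inactive = the rest.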

The molecules below were run against Neuropilin-1 (Homo sapiens) (UniProt O14786) (assay: NRP-1/CendR peptide interaction modulators – biochemical, fluorescence polarization, uHTS, primary screen (AID 602438)). Details: FAM-RPARPAR peptide binding to NRP-1, fluorescence polarization; at 25 µM; stronger effect = higher value.
Neuropilin-1 (Homo sapiens), sequence (O14786 whole entry, looked up): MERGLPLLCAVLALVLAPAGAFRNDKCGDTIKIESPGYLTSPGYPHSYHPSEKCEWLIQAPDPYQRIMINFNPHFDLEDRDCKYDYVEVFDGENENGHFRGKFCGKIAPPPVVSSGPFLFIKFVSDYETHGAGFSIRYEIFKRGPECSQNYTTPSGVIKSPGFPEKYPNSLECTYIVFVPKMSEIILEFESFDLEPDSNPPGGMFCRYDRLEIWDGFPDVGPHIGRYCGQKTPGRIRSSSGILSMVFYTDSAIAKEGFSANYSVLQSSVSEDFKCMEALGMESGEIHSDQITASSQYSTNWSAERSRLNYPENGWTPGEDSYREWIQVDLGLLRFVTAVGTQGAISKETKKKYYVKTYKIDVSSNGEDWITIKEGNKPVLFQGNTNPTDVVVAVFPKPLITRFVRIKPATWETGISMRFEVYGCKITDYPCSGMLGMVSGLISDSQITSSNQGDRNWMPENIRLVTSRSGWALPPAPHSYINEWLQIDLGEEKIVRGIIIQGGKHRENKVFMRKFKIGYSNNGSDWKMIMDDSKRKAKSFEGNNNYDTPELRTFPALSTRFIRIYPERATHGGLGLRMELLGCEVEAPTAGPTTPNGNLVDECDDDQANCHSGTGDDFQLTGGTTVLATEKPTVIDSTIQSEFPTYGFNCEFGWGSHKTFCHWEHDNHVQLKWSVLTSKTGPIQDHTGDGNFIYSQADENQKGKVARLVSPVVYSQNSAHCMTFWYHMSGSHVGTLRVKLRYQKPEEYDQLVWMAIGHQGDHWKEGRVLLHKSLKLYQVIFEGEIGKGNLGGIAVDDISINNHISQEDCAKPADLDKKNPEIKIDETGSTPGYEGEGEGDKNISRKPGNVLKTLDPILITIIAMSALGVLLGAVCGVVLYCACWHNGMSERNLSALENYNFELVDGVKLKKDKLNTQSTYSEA

Q: For `O=C(/C=C/c1cccs1)NCc1cccnc1`, which inhibition is on record?
A: -0.9%

Q: For `CCN(CC)C(=O)COc1coc(CN2CCN(Cc3ccccc3)CC2)cc1=O`, which inhibition is on record?
A: 0.6%

Q: Which inhibition does the source give for `CCOC(=O)C1(O)CC(C)=NN1C(=O)c1cccc(Br)c1` (configuration not stated) here?
A: 26.7% (active)

Q: Which inhibition does the source give for `CCOC(=O)c1cnn(Cc2ccccc2Cl)c1N` here?
A: -3.4%

Q: How did the inhibition turn out when `O=C(NCC(O)c1ccc([N+](=O)[O-])cc1)C1CCCCC1` (configuration not stated) was run?
A: 11.3%

Q: With `CC(C)Cn1cnc2c(SCc3ccc(Cl)cc3)nc(N)nc21` as the molecule, how does the inhibition read?
A: 20.8% (active)

Q: With `Cc1ccccc1NC(=O)CSc1ccc2nnc(-c3ccccn3)n2n1` as the molecule, how does the inhibition read?
A: 8.8%

Q: With `CC1=NN(C(=O)c2ccc(Br)cc2)C(O)(c2ccccc2)C1` (configuration not stated) as the molecule, how does the inhibition read?
A: -3%

Q: With `COc1ccccc1CNC(=O)C1Cc2ccccc2C(=O)O1` (configuration not stated) as the molecule, how does the inhibition read?
A: -8.4%

Q: `COc1ccc(CNC(=O)[C@H](Cc2c[nH]c3ccccc23)NC(C)=O)cc1OC` was tested. Which inhibition did it give?
A: -6.3%

Q: For `Nn1c(SCC(=O)NC2CCCC2)nnc1-c1ccccc1F`, which inhibition is on record?
A: 6.4%

Q: `Cc1cccc(N2CCN(C(c3ccc(N(C)C)cc3)c3nnnn3C(C)(C)C)CC2)c1C` (configuration not stated) was tested. Which inhibition did it give?
A: -6.2%

Q: How did the inhibition turn out when `Cc1ccc(S(=O)(=O)NNC(=O)Nc2cccc3ccccc23)cc1` was run?
A: 1.8%

Q: How did the inhibition turn out when `CCOc1ccc(CCNC(=O)CSc2cc(=O)n(C)c3ccc(Cl)cc23)cc1OCC` was run?
A: 4.1%

Q: How did the inhibition turn out when `CCCCN1CCNC1=S` was run?
A: -6.7%

Q: With `Nc1nc2c(Br)ccc(Br)c2cc1C(=O)NCCc1ccccc1` as the molecule, how does the inhibition read?
A: 6.1%

Q: How did the inhibition turn out when `Cc1ccc(NC2CCCN(C(=O)CCc3cn[nH]c3)C2)cc1C` (configuration not stated) was run?
A: 5.4%

Q: `CC1=NN(C(=O)c2ccccc2Br)C(O)(c2cccnc2)C1` (configuration not stated) was tested. Which inhibition did it give?
A: -1.7%

Q: `CC(C)CN(C(=O)c1cccc(S(=O)(=O)N2CCCCC2)c1)C1CCS(=O)(=O)C1` (configuration not stated) was tested. Which inhibition did it give?
A: -6.3%

Q: `O=C(CSc1nnc(-c2cccnc2)n1Cc1ccco1)c1ccc(Cl)c(Cl)c1` was tested. Which inhibition did it give?
A: -25.2%

Q: With `Cc1cc(=O)[nH]c(SCc2ccc(Cl)cc2)n1` as the molecule, how does the inhibition read?
A: 21.5%

Q: For `COc1cc(OC)cc(C(=O)N[C@H](C(=O)NNC(=O)c2ccc(Br)cc2)C(C)C)c1`, which inhibition is on record?
A: 22.8% (active)

Q: Which inhibition does the source give for `CCN(CC(=O)Nc1c(F)cccc1F)C(=O)c1cnc(C)cn1` here?
A: 3.1%

Q: Which inhibition does the source give for `CC(=O)Nn1cc2c(=O)n(C)c(=O)n(C)c2c1` here?
A: -0.7%

Q: How did the inhibition turn out when `O=C(Cn1cc(C(F)(F)F)ccc1=O)Nc1ccc2c(c1)OCCO2` was run?
A: -9.1%

Q: `CN1CCN(c2cc3c(cc2F)c(=O)c(C(=O)O)cn3CCF)CC1` was tested. Which inhibition did it give?
A: 11.3%

Q: How did the inhibition turn out when `Cc1ccc(S(=O)(=O)/N=C2\C=C(NS(=O)(=O)c3ccc(C)cc3)C(=O)c3ccccc32)cc1` was run?
A: 24.8%

Q: Which inhibition does the source give for `Cc1cccc(C)c1NC(=O)CS(=O)CC(=O)N1CCN(c2ccccc2)CC1` (configuration not stated) here?
A: 16%

Q: Which inhibition does the source give for `CCN(CC)C(=O)CSC(Nc1cccc(F)c1)=C(C#N)C#N` here?
A: -180%

Q: How did the inhibition turn out when `NNC(=O)C1CCCn2c1nc1sc3c(c1c2=O)CCCC3` (configuration not stated) was run?
A: 1.2%

Q: `CCOC(=O)C1(C)CCCN(C(=O)c2cccc(Cl)c2)C1` (configuration not stated) was tested. Which inhibition did it give?
A: 20% (active)

Q: Which inhibition does the source give for `O=C(O)c1ccc(NC(=O)c2ccc(COc3ccc(Cl)cc3)o2)cc1` here?
A: -6.7%

Q: With `COc1cccc(-c2cc3nc(NCc4ccccc4OC)n(C)c(=O)c3s2)c1` as the molecule, how does the inhibition read?
A: 9.9%

Q: Which inhibition does the source give for `O=C(CNCc1ccco1)Nc1cc(S(=O)(=O)N2CCOCC2)ccc1N1CCCC1` here?
A: 7.8%

Q: With `COC(=O)c1c(C)[nH]c(C(=O)/C=C/c2ccc(Cl)cc2)c1C` as the molecule, how does the inhibition read?
A: 41% (active)

Q: How did the inhibition turn out when `CC1(C(=O)NS(=O)(=O)c2ccccc2Cl)CCN1C(=O)c1cccc(F)c1` (configuration not stated) was run?
A: 6.5%

Q: With `Cc1ccc(S(=O)(=O)N(CC(=O)Nc2cccnc2)c2ccc(Br)cc2)cc1` as the molecule, how does the inhibition read?
A: 0.4%

Q: `O=C(O)C1CCN(c2ccc([N+](=O)[O-])cc2[N+](=O)[O-])CC1` was tested. Which inhibition did it give?
A: 27.4% (active)

Q: With `Cn1c(CCC(=O)Nc2ccccc2F)nnc1SCC(=O)Nc1ccccc1Cl` as the molecule, how does the inhibition read?
A: -3.9%

Q: For `COc1cccc(N(C(=O)CNC(=O)c2ccco2)C(C(=O)NC2CCCCC2)c2cccnc2)c1` (configuration not stated), which inhibition is on record?
A: 5.7%

Q: Which inhibition does the source give for `CC(=O)NNc1cc(=O)c2c(=O)n(C)c(=O)n(C)c2[nH]1` here?
A: 21.9% (active)

Q: `CCCc1ccc(S(=O)(=O)N2CCN(C(=O)c3cc(C)on3)CC2)cc1` was tested. Which inhibition did it give?
A: 1.7%

Q: For `Cc1ccc(S(=O)(=O)N(C)c2ccc(OCC(=O)OCc3ccc(C#N)cc3)cc2)cc1`, which inhibition is on record?
A: -6.5%

Q: How did the inhibition turn out when `COc1cccc(C2=CC(=O)C[C@H](c3ccc(OC)c(OC)c3)C2)c1` was run?
A: -4.1%

Q: For `CCC(=O)NNc1cc(=O)c2c(=O)n(C)c(=O)n(C)c2[nH]1`, which inhibition is on record?
A: 1.9%

Q: `COc1ccc2c(c1)C(NS(=O)(=O)OCC(Cl)(Cl)Cl)CCC2` (configuration not stated) was tested. Which inhibition did it give?
A: 20.7% (active)

Q: With `O=C(O)C(c1ccccc1)C1(O)CCCCC1` (configuration not stated) as the molecule, how does the inhibition read?
A: -0.6%

Q: `Nc1c(C(=O)c2cccs2)sc2nsc(SCCN3CCCCC3)c12` was tested. Which inhibition did it give?
A: 131%

Q: Which inhibition does the source give for `CC(C)(C)c1cc(=O)n2c(nc3ccccc32)[nH]1` here?
A: 3.4%

Q: For `O=S(=O)(c1ccc(Cl)cc1)c1nc(-c2ccccc2F)oc1NCCN1CCOCC1`, which inhibition is on record?
A: 5.8%

Q: How did the inhibition turn out when `CC(C)c1ccc(S(=O)(=O)N2CCN(C(=O)c3ccc(N4CCCC4)c([N+](=O)[O-])c3)CC2)cc1` was run?
A: 6.8%

Q: How did the inhibition turn out when `CC[C@]12c3[nH]c4ccc(Cl)cc4c3CCN1C(=O)[C@@H](CC(=O)NCCCOC)C[C@@H]2C(=O)N1CCN(C(=O)c2ccco2)CC1` was run?
A: 0.7%

Q: `COc1ccc(C(=O)NC2CC(C)(C)NC(C)(C)C2)cc1OC` was tested. Which inhibition did it give?
A: -3.8%

Q: With `CCCCc1c(-c2ccc(Br)cc2)ncn1CCc1ccccc1OC` as the molecule, how does the inhibition read?
A: 12.7%

Q: With `COc1nc(OC)nc(N(C)CCO)n1` as the molecule, how does the inhibition read?
A: 14.8%

Q: Which inhibition does the source give for `COc1cccc(/C=N/NC(=O)C(=O)N2CCCC2)c1` here?
A: -7.9%

Q: `Cc1ccc(C(=O)OCC(=O)NC(=O)Cc2ccccc2)c(O)c1` was tested. Which inhibition did it give?
A: 20.4% (active)

Q: With `COc1cc2c(cc1OC)C(Nc1ccc(S(N)(=O)=O)cc1)=NC(C)(C)C2` as the molecule, how does the inhibition read?
A: 26.3% (active)

Q: With `O=C(NCc1ccccc1Cl)C1CCN(c2ncnc3c2nc2n3CCCCC2)CC1` as the molecule, how does the inhibition read?
A: 13.7%

Q: With `COc1ccc(S(=O)(=O)/N=C2\C=C(NS(=O)(=O)c3ccccc3)C(=O)c3ccccc32)cc1` as the molecule, how does the inhibition read?
A: 41.6% (active)

Q: Which inhibition does the source give for `O=C(NCCN1CCOCC1)c1ccccc1N1C(=O)[C@@H]2Cc3c([nH]c4ccccc34)C(c3cccc(Cl)c3)N2C1=O` (some centres not stated) here?
A: -5.5%

Q: `Cc1ccc(CC2CC(=O)N(c3cc(C)ccc3C)C2=O)cc1` (configuration not stated) was tested. Which inhibition did it give?
A: 50% (active)
